Screening results deposited in PubChem by The Scripps Research Institute Molecular Screening Center.
LYPLA1 counter – LYPLA1 inhibitors, primary screen, counter-screen for PME1 inhibitor project, biochemical, fluorescence polarization, FP-Rh probe ABPP | Acyl-protein thioesterase 1 (Homo sapiens), O75608 | recombinant LYPLA1 | inhibition, % at 5.9 µM | actives 0.16% (n = 320,000) | AID 2174, 2009;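 active = inhibition above the mean of all tested compounds plus 3 SD, set per campaign, cut at about 14% in these data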;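 note: inhibitors block serine hydrolase probe labeling of LYPLA1 so polarization falls; 0% = enzyme with DMSO and 100% = wells lacking LYPLA1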
LYPLA2 inh – LYPLA2 inhibitors, primary screen, counter-screen for PME1 inhibitor project, biochemical, fluorescence polarization, FP-Rh probe ABPP; recombinant LYPLA2; actives 0.38% (n = 320,000); inhibition, % at 5.9 µM; Acyl-protein thioesterase 2 (Homo sapiens), O95372;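 active = inhibition above the screen-wide mean plus 3 SD, limit set per campaign, cut at about 26% in these data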;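 note: 0% = LYPLA2 with DMSO and 100% = wells lacking LYPLA2 enzyme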
PME-1 inh – PME-1 inhibitors via competitive probe labeling, primary screen, biochemical, fluorescence polarization, FP-Rh probe, HTS; actives 0.53% (n = 320,000); recombinant PME-1; inhibition, % at 5.9 µM; Protein phosphatase methylesterase 1 (Homo sapiens), Q9Y570;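 active = inhibition above the campaign mean of all compounds plus 3 SD, cut at about 26% in these data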;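 note: competitive labeling of PME-1 active site by serine hydrolase directed probe; 0% = PME-1 with DMSO and 100% = wells lacking PME-1 enzyme; inhibitors block probe labeling so polarization falls and inhibition rises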
Target sequence (Q9Y570 whole entry, looked up): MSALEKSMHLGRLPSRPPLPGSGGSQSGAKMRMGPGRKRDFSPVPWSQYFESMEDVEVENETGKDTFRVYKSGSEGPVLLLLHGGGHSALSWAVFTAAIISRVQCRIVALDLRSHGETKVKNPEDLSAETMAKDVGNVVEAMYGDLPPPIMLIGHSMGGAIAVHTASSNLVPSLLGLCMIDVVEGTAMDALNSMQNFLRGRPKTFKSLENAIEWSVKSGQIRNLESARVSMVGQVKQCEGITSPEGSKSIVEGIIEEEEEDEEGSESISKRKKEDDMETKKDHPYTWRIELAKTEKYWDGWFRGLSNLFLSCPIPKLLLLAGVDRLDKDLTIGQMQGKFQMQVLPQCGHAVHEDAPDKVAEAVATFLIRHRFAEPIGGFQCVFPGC
PP5 primary – PP5 phosphatase inhibitors, primary screen, biochemical, fluorescence. Serine/threonine-protein phosphatase 5 (Homo sapiens), P53041. purified PP5c, OMFP substrate fluorescence. inhibition, % at 6.7 µM. actives 0.18% (n = 320,000);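 active = inhibition above the campaign's mean inhibition across all tested compounds plus 3 SD, cut at about 9.5% in these data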;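 note: 0% = DMSO only and 100% = 100 µM cantharidin control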
Fam108B inh – mouse Fam108B serine hydrolase inhibitors, primary screen, counter-screen for RBBP9 inhibitor project, biochemical, fluorescence polarization. recombinant Fam108B, FP-Rh probe fluorescence polarization. inhibition, % at 9.51 µM. actives 0.33% (n = 300,000);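 active = inhibition above the screen mean inhibition plus 3 SD, computed separately per campaign, cut at about 18% in these data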;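 note: inhibitors lower polarization as less probe binds the enzyme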
PP1 counter – PP1-alpha phosphatase inhibitors, primary screen, counter-screen for PP5 inhibitor project, biochemical, fluorescence, OMFP substrate, single point; actives 0.9% (n = 320,000); inhibition, % at 6.7 µM; purified PP1alpha; Serine/threonine-protein phosphatase PP1-alpha catalytic subunit (Homo sapiens), P62136; AID 2235, 2010;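 active = inhibition above the mean inhibition of all tested compounds plus 3 SD, computed separately for each screening campaign, cut at about 15% in these data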
LYPLA1 conf – LYPLA1 inhibitors, retest, confirmation, counter-screen for PME1 inhibitor project, biochemical, fluorescence polarization, FP-Rh probe ABPP | actives 69% (n = 480) | shares compounds with LYPLA1 counter | recombinant LYPLA1 | AID 2233, 2010 | inhibition, % at 5.9 µM;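 active = mean inhibition across replicates above the hit cutoff set in the primary screen, cut at about 15% in these data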;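 note: loss of FP-Rh probe labeling of LYPLA1 seen as lower polarization; 0% = LYPLA1 with DMSO and 100% = wells lacking LYPLA1 enzyme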
* marks the source's active call; other numbers are inactive results; / = no result shown. Most compounds without a hit are left out; they make up all but 1.8% or so of the library.

SMILES	LYPLA1 counter	LYPLA2 inh	PME-1 inh	PP5 primary	Fam108B inh	PP1 counter	LYPLA1 conf
COc1ccc2c(c1)CCc1c(C(=O)N3CCCc4ccccc43)noc1-2	34*	10	3	1	-4	1	35*
Cc1ccc(CNC(=O)C(=O)NCC2CCCN2S(=O)(=O)c2cccs2)cc1 (stereo unspecified)	-2	-2	0	-1	1	2	/
Cc1ccc(NC(=O)NC2CC(=O)N(c3ccc4c(c3)OCCO4)C2)cc1F (stereo unspecified)	1	-2	9	4	2	-4	/
Cc1ccc(OCc2cc(C(=O)N(C)Cc3cnn(-c4ccccc4C)c3)no2)cn1	27*	14	-16	0	4	-2	29*
O=C(COc1ccccc1[N+](=O)[O-])N/N=C/c1ccc(O)c([N+](=O)[O-])c1	-4	-17	1	3	-8	0	/
COc1cc(/C=C/C(=O)OCC(=O)Nc2nnc(-c3ccccc3)o2)cc(OC)c1OC	0	0	-5	0	0	7	/
O=C1c2ccc(Oc3ccc([N+](=O)[O-])cc3)cc2C(=O)N1CCO	0	20	0	1	1	-1	/
CC1CCC(NC(=O)COC(=O)CNC(=O)c2ccc3ccccc3c2)CC1 (stereo unspecified)	2	7	1	2	/	0	/
CSc1sc(-c2n[nH]c(=S)n2C)c2c1C=CCC2	0	4	-3	4	-2	10	/
CC(OC(=O)c1nc(Cl)ccc1Cl)C(=O)NC1CCCCC1C (stereo unspecified)	16*	20	16	-1	/	-1	-2
Cc1ccc(OCC(=O)N2CCN(c3ccc([N+](=O)[O-])c(N4CCOCC4)c3)CC2)cc1	41*	8	-4	3	1	7	49*
COCCn1c(C)c(C)c(S(=O)(=O)c2ccccc2)c1N	16*	17	16	1	14	0	13
O=C(c1c(Cl)cccc1Cl)N1CCN(c2ncccn2)CC1	4	2	0	0	-1	-1	/
O=C(COC(=O)COc1cccc(C(F)(F)F)c1)Nc1ccc(N2CCOCC2)cc1	1	5	-2	2	/	-1	/
COc1[nH]c(/N=C/c2ccccc2)c(C#N)c1C#N	17*	21	20	-2	17	-2	17*
Cc1cccc(C(=O)NC(NCc2ccco2)C(Cl)(Cl)Cl)c1 (stereo unspecified)	17*	5	7	1	3	-1	4
CSc1nnc(C2CCN(CC(=O)Nc3ccccc3N3CCOCC3)CC2)n1C(C)C	2	-2	0	0	1	0	/
O=C(Nc1nc(-c2ccco2)c(-c2ccco2)s1)c1c(F)cccc1Cl	-17	-21	-2	-1	/	4	/
CN(C(=O)c1ccc(NC(=O)Cc2cccc([N+](=O)[O-])c2)cc1)C1CC1	42*	18	4	1	/	-1	35*
C#CCOCCOCCOCCNc1nc(N2CCN(C(=O)CCCCCCCCCCNC(=O)Cn3cc(CCCCCN)nn3)CC2)nc(N2CCN(C(=O)CCCCCCCCCCNC(=O)[C@@H](CCC(=O)O)n3cc(CCCCCN)nn3)CC2)n1	1	5	1	-1	-3	4	/
CC(C)Sc1nnc([C@H](Cc2c[nH]c3ccccc23)NC(=O)OC(C)(C)C)o1	46*	5	-6	2	1	-4	2
COc1cc(NC(=O)Cn2ncc3c2-c2ccccc2OC3)cc(OC)c1OC	20*	11	21	3	13	-5	2
O=c1cc(-c2ccccc2)nc2cc(-c3ccc(F)cc3)[nH]n12	-2	4	-4	5	1	9	/
O=C(CN1CCN(C(=O)c2ccco2)CC1)Nc1cc(Cl)ccc1Cl	82*	16	7	1	2	-1	85*
CCOc1ccc(NC(=S)NC(=O)c2c(Br)cnn2C)c([N+](=O)[O-])c1	18*	21	2	3	-2	5	59*
